Screening data (PubChem)
USP7 block – inhibitors of human USP7 deubiquitinase; Ubiquitin carboxyl-terminal hydrolase 7 (Homo sapiens), Q93009; purified USP7, Ub-rhodamine cleavage fluorescence; inhibition, % at 20 µM; 47,000 compounds, 0.3% hits; AID 1645854, 2021
USP8 block – inhibitors of human USP8 deubiquitinase. Ubiquitin carboxyl-terminal hydrolase 8 (Homo sapiens), P40818. purified USP8, Ub-rhodamine cleavage fluorescence, 30 min. inhibition, % at 20 µM. 47,000 compounds, 4.2% hits
USP10 inh – inhibitors of human USP10 deubiquitinase; Ubiquitin carboxyl-terminal hydrolase 10 (Homo sapiens), Q14694; purified USP10, Ub-rhodamine fluorescence, 60 min; inhibition, % at 20 µM; 47,000 compounds, 1.1% hits
USP28 block – inhibitors of human USP28 deubiquitinase | purified USP28, Ub-rhodamine cleavage fluorescence, 30 min | inhibition, % at 25 µM | 47,000 compounds, 3% hits | AID 1645857, 2021
USP17 inh – inhibitors of human USP17 deubiquitinase | purified USP17, Ub-rhodamine cleavage fluorescence, 3 h | inhibition, % at 50 µM | 47,000 compounds, 6.5% hits
Target sequence (A8MUK1 whole entry, looked up): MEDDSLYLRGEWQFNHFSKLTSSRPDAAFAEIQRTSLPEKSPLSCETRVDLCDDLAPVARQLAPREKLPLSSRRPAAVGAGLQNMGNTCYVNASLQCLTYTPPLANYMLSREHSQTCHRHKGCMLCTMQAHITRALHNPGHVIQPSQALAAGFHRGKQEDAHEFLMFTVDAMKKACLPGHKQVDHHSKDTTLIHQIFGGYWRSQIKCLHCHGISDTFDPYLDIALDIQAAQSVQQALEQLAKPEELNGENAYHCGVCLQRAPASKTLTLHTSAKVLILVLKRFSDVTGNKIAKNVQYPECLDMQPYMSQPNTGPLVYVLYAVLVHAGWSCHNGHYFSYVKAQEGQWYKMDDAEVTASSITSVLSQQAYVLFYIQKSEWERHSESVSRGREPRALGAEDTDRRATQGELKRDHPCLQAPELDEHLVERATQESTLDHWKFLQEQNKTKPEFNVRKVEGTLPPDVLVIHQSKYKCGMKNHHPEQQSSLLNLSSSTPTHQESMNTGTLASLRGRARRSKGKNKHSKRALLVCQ
USP30 inh – inhibitors of human USP30 deubiquitinase. inhibition, % at 25 µM. 47,000 compounds, 5.3% hits. purified USP30, Ub-rhodamine cleavage fluorescence
Active calls of the source: *; i = inactive. Sampled rows, rich in hits. Any-hit rate of the full collection: about 13%. No stated cut-off is given here; in the data, active means inhibition above about 30%; inactive means the rest.

SMILES	USP7 block	USP8 block	USP10 inh	USP28 block	USP17 inh	USP30 inh
O=C(CCc1nnc2n(Cc3ccccc3)c(=O)c3ccccc3n12)NCCN1CCCC1	-56	-4	1	-2	-12	-2
COc1ccccc1NS(=O)(=O)c1cccc(NC(=O)CCOc2ccccc2)c1	-2	3	6	-74	10	16
CCc1nc2ccc(C(=O)Nc3nc(-c4ccc5c(c4)CCN5S(=O)(=O)c4ccccc4)c(C)s3)cc2nc1CC	0	23	1	15	32*	-4
O=C(NCc1ccccc1F)C1CCCN(c2cnc3nccnc3c2)C1 (centres undefined)	-105	-204	-6	-251	-166	i
Cc1ccccc1-c1nnc(-c2ccc(C(=O)N(C)Cc3cccc(F)c3)cc2)o1	12	16	9	20	23	40*
COc1ccc(CCn2c3c(c(=O)[nH]c2=O)C(NS(=O)(=O)c2ccc(Cl)cc2)(C(F)(F)F)C(=O)N3)cc1OC (centres undefined)	7	10	0	6	16	9
COc1ccc(CC(=O)Nc2cccc(-c3cn4cccnc4n3)c2)cc1	0	-4	-6	15	31*	-286
NC(=O)CSc1nc2nccnc2c(=O)n1Cc1ccc(F)cc1	-2	-54	-6	-10	-21	-37
CCc1ccccc1NS(=O)(=O)c1cccc(-c2noc(C)n2)c1	6	18	4	13	7	5
Cc1ccccc1C(=O)c1ccc(C(=O)NC2CCCCCC2)[nH]1	7	41*	11	4	14	52*
CC(C)(C)Cc1nnc(-c2cnc3onc(C4CCCC4)c3c2)o1	-119	35*	1	6	7	-36
N#C/C(=C\c1ccc(OCc2cccc(C(=O)O)c2)cc1)c1ccc(F)cc1	31*	59*	77*	29	69*	0
COc1c2c(cc3c1C(CC(=O)c1c(O)c(OC)c4occc4c1OC)[N+](C)(C)CC3)OCO2 (centres undefined)	-10	28	-1	13	30	39*
COc1ccc(NC(=O)COc2ccc(C(=O)c3ccccc3)cc2)c(OC)c1	6	-4	9	-3	12	24
CCOc1ccccc1NC(=O)C(=O)c1cn(CC(=O)N2CCCCC2)c2ccccc12	0	-8	1	0	7	40*
COc1ccc(-c2cc(C)no2)cc1S(=O)(=O)Nc1cc(F)ccc1F	12	1	7	0	16	0
Cc1ncc(-c2ccc(C)c(S(=O)(=O)Nc3cccc4c3CCCC4)c2)o1	0	15	6	24	0	-8
COc1ccc(C(=O)c2ccccc2)c(OCC(=O)Nc2cccc(C#N)c2)c1	5	11	15	0	18	23
CC1=C(c2ccc(C)cc2)S(=O)(=O)N=C1N1CCN(c2cc(C)ccc2C)CC1	4	10	0	3	6	13
CCN(CC)c1ccc(-c2noc(CN3CCC4(CC3)OCCO4)n2)cn1	-4	-11	-4	-6	-13	-10
COc1ccc2c(c1)CCc1c-2n[nH]c1C(=O)NCCN1CCOCC1	5	1	0	5	10	3
CC(OC(=O)c1ccc2c(=O)n3c(nc2c1)CCCCC3)C(=O)NC1CCCC1 (centres undefined)	5	16	4	23	31*	47*
Cc1cccc(OCC(=O)Nc2ccc3c(c2)CCC(=O)N3Cc2ccccc2)c1	9	21	11	15	16	31*
O=C(CN1c2ccccc2S(=O)(=O)c2ccccc21)Nc1ccc(F)cc1	4	12	0	12	11	0
CCOc1ccc(C(=O)N2CCC(c3nc(C)ncc3-c3cc(C)no3)CC2)o1	5	7	1	15	11	36*
